Data: PubChem BioAssay (Tox21)
Records with an inconclusive call do not appear. Entries that show only a call come without a potency. Activity calls are given as the source filed them. Unless noted, calls follow the shape of the dose curve; as a rule, active = well fitted curve in the direction sought with a large enough effect in the repeat runs; inconclusive = weak or mixed curves; inactive = no such curve, though single readings can be large; an effect the other way counts as inactive or inconclusive.

Experiments:
[1] = qHTS assay to identify small molecule agonists of the RXR signaling pathway - cell viability counter screen (AID 1159529); also: nearly all actives have a fitted effect of over 50% in size; also: potency is read from the fitted curve at half-maximal effect
How it was run: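 Tox21 10K compounds were tested for cytotoxicity against GeneBLAzer RXR-alpha HEK 293T cells grown in 2% charcoal-stripped FBS. Exposure lasted 16 hr at 37 C, 5% CO2; viability read by CellTiter-Glo luminescence.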

[2] = qHTS assay to identify small molecule antagonists of the retinoid acid receptor (RAR) signaling pathway - cell viability counter screen (AID 1159551); also: nearly all actives have a fitted effect of over 35% in size; also: potency is read from the fitted curve at half-maximal effect
How it was run: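 Retinol-stimulated (1 uM final) C3RL4 cells, compound 6 h, 37 C; readout CellTiter-Glo luminescence (ATP) after 30 min RT incubation.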

[3] = biological target: Nuclear receptor subfamily 1 group I member 3 (Homo sapiens) (UniProt Q14994); experiment: qHTS assay to identify small molecule agonists of the constitutive androstane receptor (CAR) signaling pathway (AID 1224839); also: nearly all actives have a fitted effect of over 15% in size; also: potency is read from the fitted curve at half-maximal effect
How it was run: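 Stable hCAR/CYP2B6-2.2kb HepG2 line in DMEM with 10% FBS; compounds (15 concentrations) and 0.75 uM PK11195 final, 24 h at 37 C/5% CO2, then ONE-Glo luminescence after 30 min.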

[4] = qHTS RealTime-Glo MT Cell Viability Assay in HEK293 cells - 16 hour (AID 1224872); also: nearly all actives have a fitted effect of over 50% in size; also: potency is read from the fitted curve at half-maximal effect
How it was run: (§1)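 HEK293 cells were seeded at 600 cells/well together with NanoLuc luciferase and cell-permeant prosubstrate, preincubated 5 h at 37 C/5% CO2, then given compound in DMSO by pintool. Luminescence from viable-cell prosubstrate reduction was read repeatedly over 40 h.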

[5] = qHTS RealTime-Glo MT Cell Viability Assay in HepG2 cells - 8 hour (AID 1224873); also: nearly all actives have a fitted effect of over 55% in size; also: potency is read from the fitted curve at half-maximal effect
How it was run: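 Real-time viability: cells seeded at 600 per well together with NanoLuc and cell-permeant prosubstrate, compounds added after 5 h incubation. Luminescence tracked at 0, 8, 16, 24, 32 and 40 h of exposure.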

[6] = A CellTox Green Cytotoxicity Assay to monitor cytotoxicity in HEK293 cells - 32 hour (AID 1224881); also: nearly all actives have a fitted effect of over 40% in size; also: potency is read from the fitted curve at half-maximal effect
How it was run: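 Fluorescence intensity, read at 0, 8, 16, 24, 32 and 40 h of compound treatment, reflected dye binding to DNA of dead HEK293 cells; compounds (23 nL, DMSO) were added 5 h after plating cells with reagent.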

[7] = qHTS RealTime-Glo MT Cell Viability Assay in HEK293 cells - 24 hour (AID 1224886); also: nearly all actives have a fitted effect of over 50% in size; also: potency is read from the fitted curve at half-maximal effect
How it was run: as §1

[8] = qHTS assay to identify small molecule agonists of the androgen receptor (AR) signaling pathway in the presence of an antagonist - cell viability counter screen (AID 1259379); also: nearly all actives have a fitted effect of over 25% in size; also: potency is read from the fitted curve at half-maximal effect
How it was run: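 Seed MDA-kb2 at 3,000 cells/well; incubate 5 hr, 37C, 0% CO2. Add nilutamide to 3.0uM final, then pin compounds at 15 concentrations. Incubate 16 hr. Add CellTiter-Fluor at 15 hr, read fluorescence after 1 hr.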

[9] = qHTS assay to identify small molecule agonists of the estrogen receptor beta (ER-beta) signaling pathway - cell viability counter screen (AID 1259380); also: potency is read from the fitted curve at half-maximal effect; nearly all actives have a fitted effect of over 30% in size
How it was run: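 CellTiter-Glo read, 30 min RT, same wells as bla assay; cells ER-beta-UAS-bla HEK293T; 16 hr compound, 37C; medium 2% charcoal-stripped FBS.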

[10] = biological target: Progesterone receptor (Homo sapiens) (UniProt P06401); experiment: qHTS assay to identify small molecule agonists of the progesterone receptor (PR) signaling pathway (AID 1346784; calls by dose curve; also: nearly all actives have a fitted effect of over 30% in size)
How it was run: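 The screen uses PR-UAS-bla HEK 293T cells in charcoal-stripped serum (2%). Compounds are applied for 16 hr at 37C after a 6 hr pre-incubation, and reporter activity is detected with a FRET beta-lactamase substrate after 2 hr at room temperature.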

[11] = Human pregnane X receptor (PXR) small molecule agonists, qHTS cell viability counter screen (AID 1346977); also: nearly all actives have a fitted effect of over 50% in size; also: potency is read from the fitted curve at half-maximal effect
How it was run: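 HepG2 cells stably carrying the PXR-Luc reporter are cultured with 5% charcoal-stripped FBS and treated with compounds for 24hr. CellTiter-Fluor is added at 23hr and fluorescence is read after 1hr.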

[12] = biological target: Cytochrome P450 2D6 (Homo sapiens) (UniProt P10635); experiment: Cytochrome P450 Family 2 Subfamily D Member 6 (CYP2D6) small molecule antagonists: luciferase reporter qHTS assay (AID 1671196); also: nearly all actives have a fitted effect of over 50% in size; also: potency is read from the fitted curve at half-maximal effect
How it was run: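 Each well received CYP2D6 with its proluciferin substrate and chemical, sat 10 min, then got NADPH regeneration solution for 1 h at room temperature. Luminescence in RLU served as the activity measure.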

[13] = biological target: Cytochrome P450 3A4 (Homo sapiens) (UniProt P08684); experiment: Cytochrome P450 Family 3 Subfamily A Member 4 (CYP3A4) small molecule antagonists: luciferase reporter qHTS assay (AID 1671201); also: nearly all actives have a fitted effect of over 50% in size; also: potency is read from the fitted curve at half-maximal effect
How it was run: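 Enzyme and proluciferin substrate are mixed with test chemicals for 10 min, then NADPH regeneration system drives turnover for 1 h at room temperature. A detection reagent halts the reaction; luminescence after 20 min gives relative activity.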

[14] = qHTS assay to identify small molecule agonists of the hypoxia (HIF-1) signaling pathway - cell viability counter screen (AID 1224844; calls by dose curve; also: nearly all actives have a fitted effect of over 50% in size; also: potency is read from the fitted curve at half-maximal effect)
How it was run: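 Cells (HRE-bla ME-180, 2,000 per well) sat 5 hrs at 37C, got compound for 17 hrs, were read for CCF4-AM FRET, and were finally lysed with CellTiter-Glo for a 30 min room-temperature luminescence read.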

[15] = qHTS assay to identify small molecule antagonists of the estrogen receptor beta (ER-beta) signaling pathway - cell viability counter screen (AID 1259382); also: nearly all actives have a fitted effect of over 55% in size; also: potency is read from the fitted curve at half-maximal effect
How it was run: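 In this multiplexed counter screen, cells were seeded at 2,000 per well in medium with 2% charcoal-stripped FBS and incubated 6 hr before compound and 1nM final E2 were added. Sixteen hours later, ATP-based luminescence reported viability.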

[16] = biological target: Thyrotropin-releasing hormone receptor (Homo sapiens) (UniProt P34981); experiment: qHTS assay to identify small molecule agonists of the thyrotropin-releasing hormone receptor (TRHR) signaling pathway (AID 1346891; calls by dose curve;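 also: HEK293 cells expressing TRHR with calcium dye readout; series mostly up to about 58 µM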)
How it was run: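 Kinetic fluorescence (3 min, 1 s intervals) reported intracellular calcium after compound transfer onto TRHR-Hek293 cells pre-loaded with dye for 2 h at 37 °C.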

[17] = Caspase-3/7 induction in CHO-K1 cells by small molecules, qHTS cell viability counter screen (AID 1346979); also: nearly all actives have a fitted effect of over 35% in size; also: potency is read from the fitted curve at half-maximal effect
How it was run: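 Seeding: 1,500 CHO-K1 cells/well. Rest: 5hr, 37C. Treatment: compounds in DMSO, 16hr. Read: CellTiter-Fluor, 1hr, fluorescence.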

[18] = qHTS assay to identify small molecule agonists of H2AX - cell viability counter screen (AID 1224847; calls by dose curve; also: potency is read from the fitted curve at half-maximal effect; nearly all actives have a fitted effect of over 30% in size)
How it was run: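 Viability of CHO-K1 (wild type) cells after 3 hr compound exposure was measured by CellTiter-Glo luminescence.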

[19] = Caspase-3/7 induction in HepG2 cells by small molecules, qHTS cell viability counter screen (AID 1346981); also: nearly all actives have a fitted effect of over 30% in size; also: potency is read from the fitted curve at half-maximal effect
How it was run: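 Viability determined by CellTiter-Fluor fluorescence in HepG2 wells also used for the luminescent Caspase-Glo 3/7 read. Compounds were present for 16 hr at 37 C, 5% CO2 before reagent addition.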

[20] = qHTS assay to identify small molecule antagonists of the progesterone receptor (PR) signaling pathway - cell viability counter screen (AID 1346798)
How it was run: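 Viability was determined by ATP-based luminescence (CellTiter-Glo) in PR-UAS-bla HEK293T cells cultured in 2% charcoal-stripped serum and incubated 16 hr with compounds under R5020 stimulation.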

Sequence of Thyrotropin-releasing hormone receptor (Homo sapiens) (P34981 whole entry, looked up): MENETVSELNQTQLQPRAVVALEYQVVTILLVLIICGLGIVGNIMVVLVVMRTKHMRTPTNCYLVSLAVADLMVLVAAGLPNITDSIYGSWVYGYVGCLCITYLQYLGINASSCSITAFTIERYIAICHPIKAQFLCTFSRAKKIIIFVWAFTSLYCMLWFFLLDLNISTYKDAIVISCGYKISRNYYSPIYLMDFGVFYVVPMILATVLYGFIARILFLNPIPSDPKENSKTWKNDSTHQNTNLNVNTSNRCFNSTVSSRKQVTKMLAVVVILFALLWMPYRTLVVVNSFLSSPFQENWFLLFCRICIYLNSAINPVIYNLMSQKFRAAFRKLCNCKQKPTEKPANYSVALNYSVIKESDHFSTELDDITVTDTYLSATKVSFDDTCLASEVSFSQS
Sequence of Cytochrome P450 2D6 (Homo sapiens) (P10635 whole entry, looked up): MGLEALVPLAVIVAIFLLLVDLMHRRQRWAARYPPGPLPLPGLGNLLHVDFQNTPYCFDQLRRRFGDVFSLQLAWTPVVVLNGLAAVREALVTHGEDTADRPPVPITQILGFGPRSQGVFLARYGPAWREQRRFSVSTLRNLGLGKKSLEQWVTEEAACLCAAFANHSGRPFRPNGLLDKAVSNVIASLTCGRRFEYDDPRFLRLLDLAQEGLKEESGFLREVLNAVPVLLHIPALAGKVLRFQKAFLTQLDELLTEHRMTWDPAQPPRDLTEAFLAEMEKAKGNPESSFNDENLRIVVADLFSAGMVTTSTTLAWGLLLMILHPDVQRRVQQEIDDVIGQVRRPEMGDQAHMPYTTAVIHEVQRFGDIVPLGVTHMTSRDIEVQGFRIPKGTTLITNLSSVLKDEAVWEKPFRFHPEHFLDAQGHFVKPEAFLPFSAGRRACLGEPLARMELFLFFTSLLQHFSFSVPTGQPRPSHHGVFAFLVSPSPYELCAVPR
Sequence of Nuclear receptor subfamily 1 group I member 3 (Homo sapiens) (Q14994 whole entry, looked up): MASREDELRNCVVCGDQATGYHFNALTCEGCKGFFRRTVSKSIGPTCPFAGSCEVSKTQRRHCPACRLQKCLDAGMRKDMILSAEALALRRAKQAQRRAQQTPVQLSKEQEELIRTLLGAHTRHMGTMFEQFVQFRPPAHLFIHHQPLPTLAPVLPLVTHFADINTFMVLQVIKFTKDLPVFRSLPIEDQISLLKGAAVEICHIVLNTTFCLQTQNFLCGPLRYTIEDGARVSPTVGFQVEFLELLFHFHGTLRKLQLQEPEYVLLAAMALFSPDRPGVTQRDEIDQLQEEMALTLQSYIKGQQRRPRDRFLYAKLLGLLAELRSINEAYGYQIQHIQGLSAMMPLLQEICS
Sequence of Progesterone receptor (Homo sapiens) (P06401 whole entry, looked up): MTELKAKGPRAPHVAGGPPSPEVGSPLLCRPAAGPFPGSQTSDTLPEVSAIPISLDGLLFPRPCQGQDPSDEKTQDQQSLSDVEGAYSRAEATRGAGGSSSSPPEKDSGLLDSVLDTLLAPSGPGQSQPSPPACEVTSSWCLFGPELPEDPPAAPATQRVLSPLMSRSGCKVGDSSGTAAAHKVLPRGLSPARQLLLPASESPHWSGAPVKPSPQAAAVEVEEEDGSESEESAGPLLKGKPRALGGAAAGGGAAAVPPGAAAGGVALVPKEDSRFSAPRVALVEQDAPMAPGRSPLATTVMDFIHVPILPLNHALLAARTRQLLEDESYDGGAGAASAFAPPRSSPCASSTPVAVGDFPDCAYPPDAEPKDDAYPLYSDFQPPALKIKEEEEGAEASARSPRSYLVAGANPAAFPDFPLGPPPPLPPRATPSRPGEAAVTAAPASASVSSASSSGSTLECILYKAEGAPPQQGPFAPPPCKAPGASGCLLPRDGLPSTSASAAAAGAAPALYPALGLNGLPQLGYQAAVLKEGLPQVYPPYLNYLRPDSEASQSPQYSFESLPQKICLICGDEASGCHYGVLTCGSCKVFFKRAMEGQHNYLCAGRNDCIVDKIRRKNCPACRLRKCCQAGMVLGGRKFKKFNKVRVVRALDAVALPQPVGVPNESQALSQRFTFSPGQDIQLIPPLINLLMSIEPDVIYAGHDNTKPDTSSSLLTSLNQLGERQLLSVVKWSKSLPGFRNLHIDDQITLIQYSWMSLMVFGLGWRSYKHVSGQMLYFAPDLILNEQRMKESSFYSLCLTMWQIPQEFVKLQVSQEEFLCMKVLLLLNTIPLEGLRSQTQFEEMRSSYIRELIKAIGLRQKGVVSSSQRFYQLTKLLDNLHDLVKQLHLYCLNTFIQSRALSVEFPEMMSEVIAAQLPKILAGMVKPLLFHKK
Sequence of Cytochrome P450 3A4 (Homo sapiens) (P08684 whole entry, looked up): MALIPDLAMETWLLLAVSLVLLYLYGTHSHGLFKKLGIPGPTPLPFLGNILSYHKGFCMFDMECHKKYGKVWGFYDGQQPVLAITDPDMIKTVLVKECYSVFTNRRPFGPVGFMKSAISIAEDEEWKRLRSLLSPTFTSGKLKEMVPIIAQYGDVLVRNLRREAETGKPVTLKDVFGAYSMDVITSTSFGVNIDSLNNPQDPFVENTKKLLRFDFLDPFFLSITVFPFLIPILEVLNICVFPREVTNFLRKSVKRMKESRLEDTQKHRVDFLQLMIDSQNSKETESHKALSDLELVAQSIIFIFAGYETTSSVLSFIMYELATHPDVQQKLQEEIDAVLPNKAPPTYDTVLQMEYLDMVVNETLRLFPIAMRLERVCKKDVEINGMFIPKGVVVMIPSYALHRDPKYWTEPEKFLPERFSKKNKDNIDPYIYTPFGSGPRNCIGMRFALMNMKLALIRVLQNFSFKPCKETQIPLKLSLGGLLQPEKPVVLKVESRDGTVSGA

For `O=C1C(I)=CC(=C(c2cc(I)c(O)c(I)c2)c2ccccc2C(=O)O)C=C1I`, the Potency [1] was “inactive”, the Potency [2] was “inactive” and the Potency [3] was “inactive”. For the same molecule, the Potency [4] was “inactive”, the Potency [5] was “inactive” and the Potency [6] was “inactive”. For the same molecule, the Potency [7] was “inactive”, the Potency [8] was “inactive” and the Potency [9] was 9.44 µM (active). The outcome [10] was “inactive”, the Potency [11] was “inactive” and the Potency [12] was “inactive”. For the same molecule, the Potency [13] was “inactive”.

In the case of `Cc1nnc2n1-c1sc(CCc3ccc(CC(C)C)cc3)cc1C(c1ccccc1Cl)=NC2C` (stereo not given), the Potency [1] is reported as 23.9 µM (active), the Potency [14] is reported as 19 µM (active) and the Potency [4] is reported as 19 µM (active). The Potency [7] was 10.7 µM (active), the Potency [9] was 29.8 µM (active) and the Potency [15] was 33.5 µM (active). For the same molecule, the outcome [16] was “inactive” and the Potency [17] was 29.8 µM (active).

For `Cc1ccc(N(SC(F)(Cl)Cl)S(=O)(=O)N(C)C)cc1`, the Potency [1] was 38.9 µM (active), the Potency [2] was 48.6 µM (active) and the Potency [3] was “inactive”. The Potency [14] was 17.4 µM (active), the Potency [18] was 89.8 µM (active) and the Potency [4] was 5.49 µM (active). For the same molecule, the Potency [5] was 21.9 µM (active), the Potency [6] was 5.49 µM (active) and the Potency [7] was 5.49 µM (active). The Potency [8] was 27.3 µM (active), the Potency [9] was 54.5 µM (active) and the outcome [16] was “inactive”. For the same molecule, the Potency [11] was 43.3 µM (active), the Potency [17] was 4.33 µM (active) and the Potency [19] was 61.1 µM (active).

For `ClC1=C(Cl)[C@]2(Cl)[C@@H]3[C@@H](Cl)[C@H]4O[C@H]4[C@@H]3C1(Cl)C2(Cl)Cl`, the Potency [1] was 49 µM (active), the Potency [14] was “inactive” and the Potency [18] was 113 µM (active). The Potency [4] was 54.9 µM (active), the Potency [6] was 54.9 µM (active) and the Potency [8] was “inactive”. The outcome [10] was “inactive”, the Potency [20] was “inactive” and the Potency [19] was “inactive”. For the same molecule, the Potency [12] was “inactive”.

For `COc1ccc(C(c2ccc(OC)cc2)C(Cl)(Cl)Cl)cc1`, the Potency [2] was “inactive”, the Potency [3] was 2.42 µM (active) and the Potency [14] was “inactive”. For the same molecule, the Potency [18] was 50.2 µM (active), the Potency [6] was “inactive” and the Potency [7] was 48.7 µM (active). The Potency [15] was “inactive”, the outcome [16] was “inactive” and the Potency [17] was 60.8 µM (active). For the same molecule, the Potency [12] was 44.5 µM (active) and the Potency [13] was “inactive”.

With `OCC(c1ccc(Cl)cc1)c1ccc(Cl)cc1` the Potency [1] was 54.9 µM (active), the Potency [18] was 89.8 µM (active) and the Potency [4] was 30.9 µM (active). For the same molecule, the Potency [6] was 38.9 µM (active), the Potency [7] was 30.9 µM (active) and the Potency [8] was “inactive”. The Potency [9] was 54.5 µM (active), the outcome [16] was “inactive” and the Potency [19] was “inactive”. For the same molecule, the Potency [12] was “inactive” and the Potency [13] was “inactive”.

For `CC1COC(Cn2cncn2)(c2ccc(Oc3ccc(Cl)cc3)cc2Cl)O1` (stereo not given), the Potency [2] was “inactive”, the Potency [14] was “inactive” and the Potency [18] was 101 µM (active). The Potency [4] was 21.9 µM (active), the Potency [6] was “inactive” and the Potency [7] was 19.5 µM (active). The Potency [8] was 48.6 µM (active), the Potency [11] was 21.7 µM (active) and the Potency [17] was 24.3 µM (active). For the same molecule, the Potency [19] was 43.3 µM (active), the Potency [12] was 39.9 µM (active) and the Potency [13] was 0.0796 µM (active).

For `CCc1cccc(CC)c1N`, the Potency [3] was “inactive”.

For `Clc1ccccc1-c1ccccc1Cl`, the Potency [18] was 64.5 µM (active), the Potency [5] was “inactive” and the Potency [6] was 31.4 µM (active). The Potency [8] was “inactive”, the Potency [15] was “inactive” and the outcome [10] was “inactive”. For the same molecule, the outcome [16] was “inactive”, the Potency [11] was “inactive” and the Potency [17] was “inactive”. The Potency [19] was “inactive”, the Potency [12] was “inactive” and the Potency [13] was “inactive”.

For `Oc1c(Cl)ccc(Cl)c1Cl`, the outcome [10] was “inactive”.

In the case of `O=C(c1ccc(Cl)cc1)c1ccc(Cl)cc1`, the Potency [3] is reported as “inactive”.
